Key:
Assay in all cases: CellTox Green cytotoxicity fluorescence relative to DMSO vehicle (fold of vehicle RFU); higher = more cell death (loss of membrane integrity), active = 2 or more
CMK = system: CMK
Method in brief: (§1)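 Single compounds from the Selleckchem apoptosis library were applied at final 0.01, 0.1 and 1 µM (0.1% DMSO vehicle) to MV4-11, CMK and Kasumi-1 cells seeded at 4.0 × 10^4 cells per well with CellTox Green reagent. After incubation at 37 °C, 5% CO2, fluorescence was read at 24, 48 and 72 h. Cytotoxicity, meaning loss of membrane integrity, is shown as fold of the DMSO vehicle signal.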

Kasumi-1 = system: Kasumi-1
Method in brief: as §1

MV4-11 = system: MV4-11
Method in brief: as §1

Measured: CellTox Green cytotoxicity fluorescence

Cc1nn(C)c(COc2ccc(N3CCN(S(=O)(=O)N(C)C)CC3)cc2)c1-c1cccc2c(CCCOc3cccc4ccccc34)c(C(=O)O)n(CCN3CCOCC3)c12
inactive: CMK; 0.01 µM, 24 h 0.996 | CMK; 0.01 µM, 48 h 1 | CMK; 0.01 µM, 72 h 1 | CMK; 0.1 µM, 24 h 0.995 | CMK; 0.1 µM, 48 h 0.985 | CMK; 0.1 µM, 72 h 0.957 | CMK; 1 µM, 24 h 0.985 | CMK; 1 µM, 48 h 1.01 | CMK; 1 µM, 72 h 0.948 | Kasumi-1; 0.01 µM, 24 h 0.998 | Kasumi-1; 0.01 µM, 48 h 0.981 | Kasumi-1; 0.01 µM, 72 h 0.976 | Kasumi-1; 0.1 µM, 24 h 1.01 | Kasumi-1; 0.1 µM, 48 h 1.03 | Kasumi-1; 0.1 µM, 72 h 1.04 | Kasumi-1; 1 µM, 24 h 0.938 | Kasumi-1; 1 µM, 48 h 1.03 | Kasumi-1; 1 µM, 72 h 1.03 | MV4-11; 0.01 µM, 24 h 0.991 | MV4-11; 0.01 µM, 48 h 0.986 | MV4-11; 0.01 µM, 72 h 0.981 | MV4-11; 0.1 µM, 24 h 1.05 | MV4-11; 0.1 µM, 48 h 1.1 | MV4-11; 0.1 µM, 72 h 1.12 | MV4-11; 1 µM, 24 h 1.15 | MV4-11; 1 µM, 48 h 1.49 | MV4-11; 1 µM, 72 h 1.67

COC(=O)[C@H](CCSC)NC(=O)c1ccc(NC[C@@H](N)CS)cc1-c1ccccc1
inactive: CMK; 0.01 µM, 24 h 0.934 | CMK; 0.01 µM, 48 h 0.924 | CMK; 0.01 µM, 72 h 0.941 | CMK; 0.1 µM, 24 h 0.896 | CMK; 0.1 µM, 48 h 0.897 | CMK; 0.1 µM, 72 h 0.941 | CMK; 1 µM, 24 h 0.938 | CMK; 1 µM, 48 h 0.978 | CMK; 1 µM, 72 h 1.04 | Kasumi-1; 0.01 µM, 24 h 0.974 | Kasumi-1; 0.01 µM, 48 h 0.922 | Kasumi-1; 0.01 µM, 72 h 0.926 | Kasumi-1; 0.1 µM, 24 h 0.932 | Kasumi-1; 0.1 µM, 48 h 0.927 | Kasumi-1; 0.1 µM, 72 h 0.924 | Kasumi-1; 1 µM, 24 h 0.941 | Kasumi-1; 1 µM, 48 h 0.973 | Kasumi-1; 1 µM, 72 h 0.997 | MV4-11; 0.01 µM, 24 h 0.942 | MV4-11; 0.01 µM, 48 h 0.936 | MV4-11; 0.01 µM, 72 h 0.953 | MV4-11; 0.1 µM, 24 h 0.947 | MV4-11; 0.1 µM, 48 h 0.943 | MV4-11; 0.1 µM, 72 h 0.932 | MV4-11; 1 µM, 24 h 0.927 | MV4-11; 1 µM, 48 h 0.931 | MV4-11; 1 µM, 72 h 0.944

COc1ccc(CCNCc2ccc(OCc3ccc(Cl)nc3)c(OC)c2)cc1OC
inactive: CMK; 0.01 µM, 24 h 0.968 | CMK; 0.01 µM, 48 h 0.978 | CMK; 0.01 µM, 72 h 0.979 | CMK; 0.1 µM, 24 h 0.96 | CMK; 0.1 µM, 48 h 0.955 | CMK; 0.1 µM, 72 h 0.961 | CMK; 1 µM, 24 h 0.94 | CMK; 1 µM, 48 h 0.968 | CMK; 1 µM, 72 h 0.996 | Kasumi-1; 0.01 µM, 24 h 0.943 | Kasumi-1; 0.01 µM, 48 h 0.942 | Kasumi-1; 0.01 µM, 72 h 0.931 | Kasumi-1; 0.1 µM, 24 h 0.953 | Kasumi-1; 0.1 µM, 48 h 0.936 | Kasumi-1; 0.1 µM, 72 h 0.949 | Kasumi-1; 1 µM, 24 h 0.975 | Kasumi-1; 1 µM, 48 h 0.987 | Kasumi-1; 1 µM, 72 h 0.979 | MV4-11; 0.01 µM, 24 h 0.971 | MV4-11; 0.01 µM, 48 h 0.978 | MV4-11; 0.01 µM, 72 h 0.996 | MV4-11; 0.1 µM, 24 h 0.949 | MV4-11; 0.1 µM, 48 h 0.961 | MV4-11; 0.1 µM, 72 h 0.967 | MV4-11; 1 µM, 24 h 0.953 | MV4-11; 1 µM, 48 h 0.949 | MV4-11; 1 µM, 72 h 0.945

CC(C)CC(NC(=O)C(Cc1ccccc1)CC(O)C(Cc1ccccc1)NC(=O)OC(C)(C)C)C(=O)NC(Cc1ccccc1)C(N)=O (configuration not stated)
inactive: CMK; 0.01 µM, 24 h 1 | CMK; 0.01 µM, 48 h 1 | CMK; 0.01 µM, 72 h 1.03 | CMK; 0.1 µM, 24 h 0.943 | CMK; 0.1 µM, 48 h 0.922 | CMK; 0.1 µM, 72 h 0.899 | CMK; 1 µM, 24 h 0.947 | CMK; 1 µM, 48 h 0.949 | CMK; 1 µM, 72 h 0.919 | Kasumi-1; 0.01 µM, 24 h 0.952 | Kasumi-1; 0.01 µM, 48 h 0.963 | Kasumi-1; 0.01 µM, 72 h 0.962 | Kasumi-1; 0.1 µM, 24 h 0.943 | Kasumi-1; 0.1 µM, 48 h 0.974 | Kasumi-1; 0.1 µM, 72 h 0.946 | Kasumi-1; 1 µM, 24 h 0.912 | Kasumi-1; 1 µM, 48 h 0.993 | Kasumi-1; 1 µM, 72 h 1 | MV4-11; 0.01 µM, 24 h 0.952 | MV4-11; 0.01 µM, 48 h 0.964 | MV4-11; 0.01 µM, 72 h 0.968 | MV4-11; 0.1 µM, 24 h 0.937 | MV4-11; 0.1 µM, 48 h 0.952 | MV4-11; 0.1 µM, 72 h 0.944 | MV4-11; 1 µM, 24 h 0.919 | MV4-11; 1 µM, 48 h 0.947 | MV4-11; 1 µM, 72 h 0.967

CC(C)c1ccccc1Cc1cc(C(=O)Nc2ccc(S(=O)(=O)c3ccccc3C(C)(C)C)cc2)c(O)c(O)c1O
inactive: CMK; 0.01 µM, 24 h 0.947 | CMK; 0.01 µM, 48 h 0.942 | CMK; 0.01 µM, 72 h 0.932 | CMK; 0.1 µM, 24 h 0.932 | CMK; 0.1 µM, 48 h 0.922 | CMK; 0.1 µM, 72 h 0.947 | CMK; 1 µM, 24 h 0.924 | CMK; 1 µM, 48 h 1.51 | CMK; 1 µM, 72 h 1.6 | Kasumi-1; 0.01 µM, 24 h 0.977 | Kasumi-1; 0.01 µM, 48 h 0.911 | Kasumi-1; 0.01 µM, 72 h 0.915 | Kasumi-1; 0.1 µM, 24 h 0.951 | Kasumi-1; 0.1 µM, 48 h 0.94 | Kasumi-1; 0.1 µM, 72 h 0.932 | Kasumi-1; 1 µM, 24 h 0.94 | Kasumi-1; 1 µM, 48 h 0.909 | Kasumi-1; 1 µM, 72 h 0.919 | MV4-11; 0.01 µM, 24 h 0.952 | MV4-11; 0.01 µM, 48 h 0.952 | MV4-11; 0.01 µM, 72 h 0.957 | MV4-11; 0.1 µM, 24 h 0.956 | MV4-11; 0.1 µM, 48 h 0.944 | MV4-11; 0.1 µM, 72 h 0.945 | MV4-11; 1 µM, 24 h 0.933 | MV4-11; 1 µM, 48 h 1.16 | MV4-11; 1 µM, 72 h 1.84

COc1ccc(C2=N[C@@H](c3ccc(Cl)cc3)[C@@H](c3ccc(Cl)cc3)N2C(=O)N2CCNC(=O)C2)c(OC(C)C)c1 [Nutlin-3]
inactive: CMK; 0.01 µM, 24 h 0.981 | CMK; 0.01 µM, 48 h 0.982 | CMK; 0.01 µM, 72 h 0.971 | CMK; 0.1 µM, 24 h 1 | CMK; 0.1 µM, 48 h 1.01 | CMK; 0.1 µM, 72 h 1.03 | CMK; 1 µM, 24 h 1.02 | CMK; 1 µM, 48 h 1.01 | CMK; 1 µM, 72 h 1.03 | Kasumi-1; 0.01 µM, 24 h 1.02 | Kasumi-1; 0.01 µM, 48 h 1.01 | Kasumi-1; 0.01 µM, 72 h 0.998 | Kasumi-1; 0.1 µM, 24 h 0.977 | Kasumi-1; 0.1 µM, 48 h 0.977 | Kasumi-1; 0.1 µM, 72 h 0.959 | Kasumi-1; 1 µM, 24 h 1.01 | Kasumi-1; 1 µM, 48 h 1.01 | Kasumi-1; 1 µM, 72 h 1.05 | MV4-11; 0.01 µM, 24 h 0.981 | MV4-11; 0.01 µM, 48 h 1 | MV4-11; 0.01 µM, 72 h 0.995 | MV4-11; 0.1 µM, 24 h 0.991 | MV4-11; 0.1 µM, 48 h 0.999 | MV4-11; 0.1 µM, 72 h 1.03 | MV4-11; 1 µM, 24 h 1.01 | MV4-11; 1 µM, 48 h 1.24 | MV4-11; 1 µM, 72 h 1.46

From the supplement of paper PMC7595190
